Screening data: PubChem BioAssay, National Center for Advancing Translational Sciences (NCATS)
RE007 growth inh – less growth of the S. pombe RE007 Vpr strain; S. pombe RE007 Vpr strain, BacTiter-Glo ATP luminescence, 24 h; Potency, µM (top dose mostly 92.2 µM), inactives show at the highest dose activity change, negative = less growth, actives largely listed as inhibitors; actives 0.21% (n = 360,000); AID 651644; active = well fitted falling curve with a large enough effect; inconclusive = small, poorly fitted or top-dose-only effect; inactive = no such curve, though single readings can be large or run the other way; also: potency is read from the fitted curve at half-maximal effect; % is scaled to controls: 0 for no effect and ±100 for the full control effect; nearly all actives have a fitted effect of over 50% in size
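Fission yeast strain RE007, carrying one chromosomally integrated HIV-1 vpr copy, was seeded at OD 0.01 in PMG+AL medium with 23 nL pinned compound. After 24 h at 30 °C and 99% humidity, viability was read by BacTiter-Glo luminescence.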
CHX counter – affects cycloheximide protein synthesis inhibition readout, counter-screen; cell reporter, cycloheximide protein synthesis inhibition counterscreen; max response, %; actives 12% (n = 300,000); in the data active = max response mostly above about 13%, no sharp cut-off; inactive = mostly below about 14%; also: read at 38.3 µM for the half of the compounds with a filed dose; 0% is about no effect
Tb PYK inh – T. brucei pyruvate kinase inhibition | Q57TT1 | actives 0.12% (n = 410,000) | TbPYK enzyme, Kinase-Glo Plus ATP luminescence, 45 min | Potency, µM (series often up to 76.8 µM), for the others: top-dose activity, negative = inhibition, usual class: inhibitors | AID 624173; also: potency is read from the fitted curve at half-maximal effect; % is scaled to controls: 0 for no effect and ±100 for the full control effect; nearly all actives have a fitted effect of over 50% in size
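Activity of T. brucei pyruvate kinase was followed by Kinase-Glo Plus luminescence after the enzyme reacted 45 min at room temperature with 130 uM ADP (final) and substrate. Test compounds were added before ADP at multiple concentrations.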
FBPA Giardia inh – Giardia lamblia aldolase inhibition. purified Giardia FBPA. Potency, µM (titrated, usually from 59.6 µM), for inactives: at the highest dose activity, negative = inhibition, usual class: inhibitors. actives 0.71% (n = 290,000); also: potency is read from the fitted curve at half-maximal effect; % is scaled to controls: 0 for no effect and ±100 for the full control effect; nearly all actives have a fitted effect of over 55% in size
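Giardia FBPA (40 nM reagent) was preincubated 10 min at RT with compound (up to 57.5 uM final), then substrate plus GAPDH/TPI/NAD/arsenate coupling system with diaphorase/resazurin was added; resorufin fluorescence (525/598 nm) was read after 20 min.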
Shiga toxin inh – Shiga toxin inhibition. Vero cells, Shiga toxin protein synthesis inhibition reporter. inhibition, % at 38.7 µM. actives 9.2% (n = 290,000); in the data active = inhibition mostly above about 28%, no sharp cut-off; inactive = mostly below about 43%; also: 0% is about no effect
LmPK inhibitor – blocks Leishmania mexicana pyruvate kinase activity; actives 0.37% (n = 290,000); Potency, µM (highest dose often 57.5 µM), for inactives: at the highest dose activity change, negative = inhibition, hits mostly inhibitors; purified LmPK, Kinase-Glo ATP luminescence, 1 h; also: potency is read from the fitted curve at half-maximal effect; % is scaled to controls: 0 for no effect and ±100 for the full control effect
Target sequence (Q27686 whole entry, looked up): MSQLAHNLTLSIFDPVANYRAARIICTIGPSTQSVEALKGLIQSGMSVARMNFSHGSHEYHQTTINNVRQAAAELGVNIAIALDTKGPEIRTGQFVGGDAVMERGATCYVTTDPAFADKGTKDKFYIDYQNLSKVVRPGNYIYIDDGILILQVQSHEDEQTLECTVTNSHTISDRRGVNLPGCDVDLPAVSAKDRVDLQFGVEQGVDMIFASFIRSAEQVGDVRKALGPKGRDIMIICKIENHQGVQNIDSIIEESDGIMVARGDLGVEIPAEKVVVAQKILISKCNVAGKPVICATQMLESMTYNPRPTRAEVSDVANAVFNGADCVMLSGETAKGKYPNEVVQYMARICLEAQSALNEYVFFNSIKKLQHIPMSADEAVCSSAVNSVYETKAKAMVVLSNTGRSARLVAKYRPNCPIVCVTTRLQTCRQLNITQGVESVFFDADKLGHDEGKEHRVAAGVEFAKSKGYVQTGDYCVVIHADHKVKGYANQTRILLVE
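Purified LmPK (0.1 nM) converted ADP (0.1 mM) to ATP with PEP (0.5 mM) in imidazole buffer pH 7.2 with KCl and MgCl2, 1 h at room temperature. ATP was read by Kinase-Glo luminescence; data normalized to uninhibited and no-enzyme controls.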
* = called active by the depositor; ? = inconclusive; · = not tested or not shown; + = active, no number; [ ] = remark or other dose. Shown is part of a subset that was picked to be rich in hits. Unless noted, calls follow the shape of the dose curve; as a rule, active = well fitted curve in the direction sought with a large enough effect; inconclusive = small, poorly fitted or top-dose-only effect, or another doubt; inactive = no such curve, though single readings can be large; an effect the other way counts as inactive or inconclusive.

SMILES	RE007 growth inh	CHX counter	Tb PYK inh	FBPA Giardia inh	Shiga toxin inh	LmPK inhibitor
CCOC(=O)/C(=C/c1ccc(OC(=O)c2ccccc2)cc1)C(C)=O	28µM*	7	-18%	-1%	39*	-3%
Clc1ccc2[nH]c3c(NCC4CCCO4)ncnc3c2c1 (configuration not stated)	·	23*	·	-7%	13	-1%
CCn1nc(C)cc1C(=O)OCC(=O)c1ccc(Cl)cc1	-5%	1	-1%	·	-9	-2%
CC(C)(C)c1ccc(OCc2ccc(C(=O)N/N=C3\CC4CC=CC34)cc2)cc1 (configuration not stated)	3%	17*	5%	9%	17	2%
CCCCN1CN=C(Nc2nc3ccccc3o2)NC1	4%	62*	0%	-4%	116*	-1%
COc1ccc(OCC(=O)O/N=C(\N)c2ccc(OC)cc2)cc1	-16%	8	8%	-7%	25	2%
Brc1c(OCCOCCn2cncn2)ccc2ccccc12	-20%	20*	-16%	-3%	27*	0%
CCCCN1CCCC1C(=O)Nc1c(C)cc(C)cc1C (configuration not stated)	·	·	1%	·	·	·
COc1ccc(C)cc1NC(=O)c1nn(-c2ccccc2)cc1OC	8%	1	-1%	-4%	12	-2%
Cc1cccc(-n2c(SCC(=O)c3ccccc3)nnc2-c2ccc(Br)cc2)c1	·	·	8%	·	·	·
N#CCN(N=Nc1ccccc1)c1ccccc1	-7%	38*	-5%	5%	71*	3%
CCOc1cc(CNCCSc2nnnn2C)cc(Cl)c1OCc1ccc(Cl)cc1	·	·	0%	·	·	·
N#C/C(=C\c1cn(-c2ccccc2)nc1-c1cc2ccccc2o1)c1nc2ccccc2[nH]1	-20%	46*	6%	-9%	121*	0%
Cc1cc(C)cc(-n2ccnc2SCC(=O)Nc2ccc(C)c(Cl)c2)c1	·	·	-4%	·	·	·
O=C(Nc1ccc2c(c1)OCCO2)c1ccc(NC(=O)C2CCCO2)cc1 (configuration not stated)	2%	23*	9%	0%	21	-3%
COc1cc(/C=C2\C(=N)N3N=C(N4CCOCC4)SC3=NC2=O)ccc1OC(=O)c1ccccc1	-7%	4	3%	8%	5	0%
Cc1cccc(C)c1NC(=O)N1CCN(c2nc3ccccc3s2)CC1	16%	1	-1%	4%	24	0%
Cc1oc2ccc(O)c(CN3CCOCC3)c2c1C(=O)Nc1ccc(C(C)C)cc1	·	·	2%	·	·	·
Fc1ccc(CNc2nc3c(-c4ccc(F)cc4)nnn3c3ccccc23)cc1	·	·	-7%	·	·	·
COc1cccc(CNC(=O)Nc2cccs2)c1	15%	33*	-8%	18%	64*	3%
COc1cccc(/C=N/NC(=O)CSc2ccccc2C)c1O	?	17	-3%	-12%	37*	1%
Cc1csc(NC(=O)CSC2=NCCS2)n1	0%	37*	1%	·	19	-1%
COc1cccc(C=Nc2ccc3c(c2)CCC3)c1O	-5%	9	-4%	-4%	-2	-18%
O=C(Nc1ccc2nc3ccccc3nc2c1)c1ccccc1	-15%	40*	-12%	-11%	25*	4%
COc1ccccc1-c1c(C(F)(F)F)oc2cc(OS(C)(=O)=O)ccc2c1=O	8%	25*	6%	-4%	39	-2%
SMILES	RE007 growth inh	CHX counter	Tb PYK inh	FBPA Giardia inh	Shiga toxin inh	LmPK inhibitor
Cc1nc(NC(=O)c2ccccc2)nc2cc3c(cc12)OCO3	·	46*	-6%	-2%	92*	-15%
Cc1cc(C)n(-c2nnc(NC34CC5CC(CC(C5)C3)C4)nn2)n1	-4%	37*	-18%	-1%	21*	0%
O=C(CC1CCCC1)Nc1nc2ccccc2[nH]1	5%	28*	-1%	2%	56	2%
CCC(=O)N1CCc2cc(S(=O)(=O)NCCC(=O)Nc3ccc(C)cc3)ccc21	·	·	-7%	·	·	·
O=C1Oc2ccccc2C(=O)C1C(CC(O)c1ccc(-c2ccc(Br)cc2)cc1)c1ccccc1 (configuration not stated)	·	·	0%	·	·	·
CCN(CC)C(=O)c1sc2c(c1C)c(=O)n(-c1ccc(C)c(C)c1)c(=O)n2Cc1cc(=O)n2c(C)cccc2n1	·	·	2%	·	·	·
COc1ccc(-c2c(C#Cc3ccsc3)c3ccccc3n2C)cc1	12%	23*	-17%	-9%	39*	-1%
CCOC(=O)c1ccccc1NC(=O)C1CC(=O)N(C2CCCCC2)C1 (configuration not stated)	-1%	58*	-13%	·	78*	-9%
COC(=O)c1ccc(-c2nc3ccc(C)cc3o2)cc1	12%	76*	5%	3%	154*	5%
Cc1ccsc1/C=N/Nc1nc(Cl)c(Cl)cc1Cl	0%	41*	1%	-4%	45	-2%
CN(CCc1cnn(C)c1)Cc1cn[nH]c1-c1ccc(-c2ccccc2)cc1	-18%	17*	0%	5%	43*	3%
CN1CCN(C(=O)c2ccc(-c3cccs3)s2)CC1	5%	42*	-7%	-3%	55*	-15%
Cc1ccc2nc(N(CCCN(C)C)C(=O)c3ccco3)sc2c1	-2%	17	-4%	-1%	53	0%[11.5 µM]
COc1ccc2occ(C(C)=O)c2c1	-11%	-1	-3%	0%	-1	1%
COc1ccccc1Nc1nc2ccccc2n1C	-29%	30*	-12%	0%	66*	?
C=CCn1c(SCC(=O)NC(N)=O)nnc1-c1cc2c(s1)CCC(CC)C2 (configuration not stated)	12%	9	4%	0%	34	6%
NC(=O)c1cccnc1Nc1ccccc1F	-3%	29*	-4%	-4%	28*	3%
Nc1nnc(SC2CC(=O)N(c3ccccc3)C2=O)s1 (configuration not stated)	28µM*	-2	-10%	-7%	2	14%
CC(=O)CCc1ccc(OCCCCn2cncn2)cc1	2%	20*	-5%	-5%	51*	-6%
O=c1c(CCc2ccccc2)nc2cnc(N3CCNCC3)nc2n1Cc1ccc(F)cc1	·	·	-7%	-14%	·	·
COc1cccc(-c2nnc(-c3ccccc3[N+](=O)[O-])o2)c1	-15%	41*	2%	-3%	93*	0%
CS(=O)(=O)N(Cc1ccccc1)c1ccccc1C(=O)Nc1ccccc1C(=O)NCc1ccco1	-14%	-1	-9%	-5%	-7	6%
COC(=O)c1ccc(NC(=O)CC2C(=O)N(c3cccc(OC)c3)C(=O)N2C(C)C)cc1 (configuration not stated)	·	·	-8%	·	·	·
CN(Cc1ccccc1)C(=O)[C@H](Cc1ccc2ccccc2c1)NC(=O)[C@@H]1C[C@@H](O)CN1C(=O)c1cn(C)c2ccccc12	·	-2	·	-2%	-3	·
CCOC(=O)c1c(C)[nH]c(C(=O)N/N=C/c2cccc(OC)c2)c1C	-3%	15*	-2%	7%	+	8%
